Assay results as given in PubChem BioAssay (NCATS).
Results filed as inconclusive are left out. Unmarked numbers belong to inactive results. Activity calls are given as the source filed them. Calls come from the whole dose curve; as a rule, active = well fitted cell-killing curve with a large enough effect; inconclusive = small, poorly fitted or top-dose-only effect, or effect the other way; inactive = no such curve, though single readings can be large or run the other way.

assay: Quantitative High-Throughput drug screen in 47 multiple myeloma cell lines against the NCATS MIPE library collection: KMS27_JCRB cell viability assay (AID 1918970); details: KMS27 myeloma cells, CellTiter-Glo ATP viability, 48 h; series mostly up to 45.8 µM; viability (% of DMSO): at the top concentration; note: nearly all actives have a fitted effect of over 30% in size
Text: PI: Beverly A. Mock Ph.D.
Laboratory of Cancer Biology and Genetics,
Center for Cancer Research, National Cancer Institute,
National Institute of Health, Bethesda, Maryland
Drug resistance and disease progression are common in multiple myeloma (MM) patients, underscoring the need for new therapeutic combinations. […] We hypothesized that effective combinations would reduce MYC expression and enhance p16 activity. […] These preclinical data identify potentially useful drug combinations for evaluation in drug-resistant MM and reveal potential mechanisms of combined drug sensitivity.
Described herein is the primary MIPE qHTS used to cherrypick compounds. Validated compounds were then further tested for potential synergistic activiy.
[1] Peat TJ, Gaikwad SM, Dubois W, Gyabaah-Kessie N, Zhang S, Gorjifard S, Phyo Z, Andres M, Hughitt VK, Simpson RM, Miller MA, Girvin AT, Taylor A, Williams D, D'Antonio N, Zhang Y, Rajagopalan A, Flietner E, Wilson K, Zhang X, Shinn P, Klumpp-Thomas C, McKnight C, Itkin Z, Chen L, Kazandijian D, Zhang J, Michalowski AM, Simmons JK, Keats J, Thomas CJ, Mock BA. Drug combinations identified by high-throughput screening promote cell cycle transition and upregulate Smad pathways in myeloma. […] Epub 2023 Jun 24. PMID: 37356470; PMCID: PMC10408729.
SEQUENCE No. (e.g., 1, 2, 3, etc.); […] (e.g., Cells, Incubation, Reagent, etc.); VALUE and DESCRIPTION.
1; Cells; 5 uL; white, solid bottom 1536-well Greiner assay plate.
2; Compounds; 23 nL; Kalypsis pin tool (Wako USA) equipped with a 1536-well pin head to transfer to the assay plates.
3; Incubation; 48 hours; 37C incubation.
4; Reagent;5uL; CellTiter Glo (Promega).
5; Detector; 425V; Luminescence; Viewlux PerkinElmer.
NOTES (numbers refer to Sequence numbers above)
1. The cell-based screening methods employed in this study were like those previously published. Briefly, the corresponding myeloma cell lines were screened in 1,536-well plates with 500 cells, 5-uL per well for inhibition of cell viability (assessed by measuring ATP levels with CellTiterGlo).
2. NCATS MIPE 4.0 library of approved and investigational drugs were added using the Kalypsis pin tool. Wells treated with DMSO only for 100% viability and media only wells for 0% viability were used as controls.
3. The assay plates were covered and incubated for 48 hours in a 37C, 5% CO2 incubator with controlled humidity.
4. After 48 hours, CellTilter-GloTM luminescent substrate mix (Promega) reagent was added to the assay plate and plates we incubated for 5 min at room temperature.
5. Signal was measured as median relative luminescence units on a ViewLux (PerkinElmer) multiplate reader.
[1] Heske CM, Davis MI, Baumgart JT, Wilson K, Gormally MV, Chen L, Zhang X, Ceribelli M, Duveau DY, Guha R, Ferrer M, Arnaldez FI, Ji J, Tran HL, Zhang Y, Mendoza A, Helman LJ, Thomas CJ. Matrix Screen Identifies Synergistic Combination of PARP Inhibitors and Nicotinamide Phosphoribosyltransferase (NAMPT) Inhibitors in Ewing Sarcoma. Clin Cancer Res. 2017 Dec 1;23(23):7301-7311. doi: 10.1158/1078-0432.CCR-17-1121. Epub 2017 Sep 12. PMID: 28899971; PMCID: PMC6636827.
Potency is the fitted concentration of half-maximal effect.

SMILES | viability (% of DMSO) | Potency
Cc1cccc(C)c1NC(=O)CN1CCCC1=O | 94% | –
COc1ccc(C(CN(C)C)C2(O)CCCCC2)cc1 (configuration not stated) | 123% | –
Cc1sc2c(c1C)C(c1ccc(Cl)cc1)=N[C@@H](CC(=O)OC(C)(C)C)c1nnc(C)n1-2 | – | 52.6 nM (active)
C=C(C)[C@H]1Cc2c(ccc3c2O[C@@H]2COc4cc(OC)c(OC)cc4[C@@H]2C3=O)O1 | – | 296 nM (active)
CNC(=O)N1N=C(c2ccc(N)cc2)c2cc3c(cc2CC1C)OCO3 (configuration not stated) | – | 3320 nM (active)
C[C@@H]1[C@@H](CC(C[C@H]2O[C@@H]3O[C@]4(C)CC[C@@H]5[C@H](C)CC[C@@H]([C@H]2C)[C@@]35OO4)C[S+](=O)([O-])c2ccc(COC(=O)N(C)C)cc2)O[C@@H]2O[C@]3(C)CC[C@H]4[C@H](C)CC[C@@H]1[C@@]24OO3 (some centres not stated) | – | 187 nM (active)
CN(C)[C@@H]1C(=O)C(C(N)=O)=C(O)[C@@]2(O)C(=O)C3=C(O)c4c(O)cccc4[C@@](C)(O)[C@H]3C[C@@H]12 | 117% | –
COc1ccc(C(=O)c2c(C)n(CCN3CCOCC3)c3ccccc23)cc1 | 111% | –
O=C1CC[C@@]2(O)[C@H]3Cc4ccc(O)c5c4[C@@]2(CCN3CC2CC2)[C@H]1O5 | 134% | –
CC1=C2C[C@@H]3[C@@H](CC=C4C[C@@H](O)CC[C@@]43C)[C@@H]2CC[C@]12O[C@H]1C[C@H](C)CN[C@H]1[C@H]2C | 134% | –
Cn1c(CCCC(=O)O)nc2cc(N(CCCl)CCCl)ccc21 | 151% | –
C[C@@H]1O[C@@H](O[C@H]2C[C@@H](O)[C@]3(CO)[C@H]4[C@H](O)C[C@]5(C)[C@@H](C6=CC(=O)OC6)CC[C@]5(O)[C@@H]4CC[C@]3(O)C2)[C@H](O)[C@H](O)[C@H]1O | – | 18.7 nM (active)
CNCC(O)c1ccc(O)cc1 (configuration not stated) | 99.9% | –
CN(C)CCc1ccc(O)cc1 | 117% | –
O=C(O)C(=O)c1cn(Cc2ccccc2)c2ccc(-c3ccc(OC(F)(F)F)cc3)cc12 | 141% | –
COC[C@H]1OC(=O)c2coc3c2[C@@]1(C)C1=C(C3=O)C2CCC(=O)[C@@]2(C)C[C@H]1OC(C)=O (some centres not stated) | – | 14800 nM (active)
CNC(=O)c1ccc(N2C(=S)N(c3ccc(C#N)c(C(F)(F)F)c3)C(=O)C23CCC3)cc1F | 107% | –
CCCC(C)(COC(N)=O)COC(=O)NC(C)C (configuration not stated) | 97.8% | –
CC(O)(CS(=O)(=O)c1ccc(F)cc1)C(=O)Nc1ccc(C#N)c(C(F)(F)F)c1 (configuration not stated) | – | 2350 nM (active)
Cn1cc(C2=C(c3cn(C4CCN(Cc5ccccn5)CC4)c4ccccc34)C(=O)NC2=O)c2ccccc21 | – | 18700 nM (active)
CC(C)CC(N(C)C)C1(c2ccc(Cl)cc2)CCC1 (configuration not stated) | 110% | –
CN1CCN(C(=O)O[C@H]2c3nccnc3C(=O)N2c2ccc(Cl)cn2)CC1 | 134% | –
N[C@@H](Cc1ccc(N(CCCl)CCCl)cc1)C(=O)O | – | 3720 nM (active)
COc1ccc2c(c1OC)CN1CCc3cc4c(cc3C1C2)OCO4 (configuration not stated) | – | 20900 nM (active)
COC[C@@H](NC(C)=O)C(=O)NCc1ccccc1 | 88% | –
C[C@@H]1[C@@H](C(=O)C[C@H]2O[C@@H]3O[C@]4(C)CC[C@@H]5[C@H](C)CC[C@@H]([C@H]2C)[C@@]35OO4)O[C@@H]2O[C@]3(C)CC[C@H]4[C@H](C)CC[C@@H]1[C@@]24OO3 | – | 166 nM (active)
CN(C)CCN(C)CCc1ccc(Cl)c(Cl)c1 | 120% | –
